Several values for one entry are separate records, joined by “and”; a condition that tells them apart may be missing. Identical values can stand only once. The whole screen tested about 5,500 compounds, of which about 2,000 (36%) were called active. About 18% were inconclusive and are not listed. No stated cut-off is given here; in the data, active means normalized growth mostly below about 0.91 (no sharp cut-off); inconclusive means no clear call, values can overlap the other calls; inactive means mostly above about 0.92. This is one part of the list.
Test: chemical genetic growth profiling, strain panel (AID 1159580);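 further: tested at 20 µM; growth read once vehicle control cultures reached saturation at 30 °C; 1 = growth at the plate median or of vehicle wells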
Settings: S. cerevisiae deletion strains, growth OD

Measured: normalized growth

CNC(C)[C@@H]1CC[C@@H](N)[C@@H](OC2[C@@H](N)C[C@@H](N)[C@H](OC3OC[C@](C)(O)[C@H](NC)[C@H]3O)[C@H]2O)O1 (stereo partly drawn)
inactive: locus YAL013W, strain DEP1, stronger effect = lower value 1.02 | locus YAL021C, strain ccr4, stronger effect = lower value 1.02 | locus YAL026C, strain drs2, stronger effect = lower value 0.997 | locus YAL030W, strain snc1, stronger effect = lower value 0.998 | locus YBL061C, strain skt5, stronger effect = lower value 0.977 | locus YBR009C, strain hhf1, stronger effect = lower value 1.01 | locus YBR021W, strain FUR4, stronger effect = lower value 1.02 | locus YBR023C, strain chs3, stronger effect = lower value 0.988 | locus YBR171W, strain sec66, stronger effect = lower value 0.986 | locus YBR229C, strain ROT2, stronger effect = lower value 1.02 | locus YBR231C, strain swc5, stronger effect = lower value 0.982 | locus YBR279W, strain paf1, stronger effect = lower value 0.991 | locus YCL011C, strain gbp2, stronger effect = lower value 1.01 | locus YCL016C, strain dcc1, stronger effect = lower value 1 | locus YCL029C, strain bik1, stronger effect = lower value 1.01 | locus YCL069W, strain vba3, stronger effect = lower value 0.992 | locus YCR088W, strain abp1, stronger effect = lower value 0.999 | locus YDL005C, strain med2, stronger effect = lower value 0.98 | locus YDL035C, strain GPR1, stronger effect = lower value 1.01 | locus YDL040C, strain nat1, stronger effect = lower value 0.994 | locus YDL074C, strain BRE1, stronger effect = lower value 1.03 | locus YDL101C, strain DUN1, stronger effect = lower value 1.01 | locus YDL134C, strain PPH21, stronger effect = lower value 1 | locus YDL185W, strain tfp1, stronger effect = lower value 1.02 | locus YDL192W, strain arf1, stronger effect = lower value 1.04 | locus YDR001C, strain nth1, stronger effect = lower value 0.988 | locus YDR069C, strain doa4, stronger effect = lower value 0.988 | locus YDR101C, strain arx1, stronger effect = lower value 0.992 | locus YDR137W, strain rgp1, stronger effect = lower value 1.01 | locus YDR150W, strain NUM1, stronger effect = lower value 1.01 | locus YDR159W, strain sac3, stronger effect = lower value 0.995 | locus YDR162C, strain NBP2, stronger effect = lower value 1.01 | locus YDR195W, strain ref2 0.947 | locus YDR297W, strain sur2, stronger effect = lower value 0.983 | locus YDR318W, strain mcm21, stronger effect = lower value 1.02 | locus YDR334W, strain swr1, stronger effect = lower value 0.98 | locus YDR335W, strain msn5, stronger effect = lower value 0.98 | locus YDR388W, stronger effect = lower value 1.01 | locus YDR392W, strain spt3, stronger effect = lower value 1.03 | locus YDR502C, strain sam2, stronger effect = lower value 1.05 | locus YEL003W, strain gim4, stronger effect = lower value 0.975 | locus YEL037C, strain rad23, stronger effect = lower value 0.995 | locus YEL061C, strain CIN8 (second series), stronger effect = lower value 0.982 | locus YEL061C, strain CIN8, stronger effect = lower value 1.02 | locus YER015W, strain faa2, stronger effect = lower value 0.993 | locus YER016W, strain bim1, stronger effect = lower value 0.979 | locus YER110C, stronger effect = lower value 1.02 | locus YER111C, strain swi4, stronger effect = lower value 0.976 | locus YER155C, strain BEM2 (second series), stronger effect = lower value 0.997 | locus YER155C, strain BEM2, stronger effect = lower value 1.01 | locus YER167W, strain BCK2, stronger effect = lower value 1.01 | locus YFR010W, strain ubp6, stronger effect = lower value 0.98 | locus YGL078C, strain dbp3, stronger effect = lower value 1.02 | locus YGL086W, strain mad1, stronger effect = lower value 1.01 | locus YGL167C, strain pmr1, stronger effect = lower value 0.982 | locus YGL173C, strain kem1, stronger effect = lower value 0.974 | locus YGL227W, strain vid30, stronger effect = lower value 0.987 | locus YGL240W, strain doc1, stronger effect = lower value 0.99 | locus YGL248W, strain PDE1, stronger effect = lower value 1.01 | locus YGL253W, strain hxk2, stronger effect = lower value 0.987 | locus YGR135W, strain pre9, stronger effect = lower value 1.05 | locus YGR229C, strain SMI1, stronger effect = lower value 1.01 | locus YGR252W, strain gcn5, stronger effect = lower value 1.04 | locus YHR013C, strain ard1, stronger effect = lower value 1.02 | locus YHR027C, strain rpn1, stronger effect = lower value 1 | locus YHR030C, strain SLT2, stronger effect = lower value 1.02 and 0.984 | locus YHR079C, strain IRE1 (second series), stronger effect = lower value 1.02 | locus YHR079C, strain IRE1, stronger effect = lower value 1.01 | locus YHR094C, strain hxt1, stronger effect = lower value 1.01 | locus YHR129C, strain ARP1, stronger effect = lower value 1 | locus YHR142W, strain chs7, stronger effect = lower value 0.971 | locus YHR200W, strain rpn10, stronger effect = lower value 1.03 | locus YIL066C, strain RNR3, stronger effect = lower value 1.01 | locus YIL073C, strain SPO22, stronger effect = lower value 1.04 | locus YIL125W, strain kgd1, stronger effect = lower value 1.02 | locus YIR030C, strain dcg1, stronger effect = lower value 1.03 | locus YJL092W, strain hpr5, stronger effect = lower value 0.993 | locus YJL095W, strain BCK1 (second series), stronger effect = lower value 0.993 | locus YJL095W, strain BCK1, stronger effect = lower value 1.02 and 1 | locus YJL115W, strain asf1, stronger effect = lower value 0.982 | locus YJL129C, strain trk1, stronger effect = lower value 0.964 | locus YJL134W, strain LCB3, stronger effect = lower value 1.02 | locus YJL154C, strain vps35, stronger effect = lower value 0.999 | locus YJL164C, strain tpk1, stronger effect = lower value 1.01 | locus YJL166W, strain qcr8, stronger effect = lower value 0.984 | locus YJL168C, strain set2, stronger effect = lower value 1.02 | locus YJL187C, strain SWE1 (second series), stronger effect = lower value 1.01 | locus YJL187C, strain SWE1, stronger effect = lower value 0.992 | locus YJR043C, strain POL32, stronger effect = lower value 0.996 | locus YJR066W, strain TOR1, stronger effect = lower value 0.999 | locus YJR075W, strain HOC1, stronger effect = lower value 1.03 | locus YKL009W, strain mrt4, stronger effect = lower value 1.01 | locus YKL068W, stronger effect = lower value 1.01 | locus YKL085W, strain MDH1 (second series), stronger effect = lower value 1.02 | locus YKL085W, strain MDH1, stronger effect = lower value 1.02 | locus YKL160W, strain elf1, stronger effect = lower value 0.977 | locus YKL190W, strain CNB1, stronger effect = lower value 1.02 | locus YKR001C, strain vps1, stronger effect = lower value 1.02 | locus YKR026C, strain gcn3, stronger effect = lower value 1 | locus YKR091W, strain srl3, stronger effect = lower value 0.986 | locus YLL001W, strain dnm1, stronger effect = lower value 0.972 | locus YLL026W, stronger effect = lower value 0.996 | locus YLL041C, strain sdh2, stronger effect = lower value 0.995 | locus YLR027C, strain aat2, stronger effect = lower value 0.991 | locus YLR039C, strain RIC1, stronger effect = lower value 1.08 | locus YLR058C, strain SHM2, stronger effect = lower value 1.03 | locus YLR102C, strain apc9, stronger effect = lower value 1.03 | locus YLR113W, strain HOG1, stronger effect = lower value 0.987 | locus YLR221C, strain rsa3, stronger effect = lower value 0.99 | locus YLR258W, strain gsy2, stronger effect = lower value 1 | locus YLR262C, strain YPT6 (second series), stronger effect = lower value 0.977 | locus YLR262C, strain YPT6, stronger effect = lower value 1.05 | locus YLR268W, strain sec22, stronger effect = lower value 1.01 | locus YLR320W, strain mms22, stronger effect = lower value 1 | locus YLR330W, strain CHS5, stronger effect = lower value 1.01 | locus YLR342W, strain FKS1 (second series), stronger effect = lower value 0.996 | locus YLR342W, strain FKS1, stronger effect = lower value 0.977 | locus YLR357W, strain rsc2, stronger effect = lower value 0.991 | locus YLR370C, strain arc18, stronger effect = lower value 0.984 | locus YLR371W, strain rom2, stronger effect = lower value 1.01 | locus YLR384C, strain iki3, stronger effect = lower value 0.992 | locus YLR418C, strain cdc73, stronger effect = lower value 1.02 | locus YML016C, strain PPZ1, stronger effect = lower value 1.01 | locus YML032C, strain rad52, stronger effect = lower value 1.02 | locus YML120C, strain ndi1, stronger effect = lower value 0.996 | locus YML124C, strain tub3, stronger effect = lower value 1.01 | locus YMR058W, strain fet3, stronger effect = lower value 0.994 | locus YMR078C, strain ctf18, stronger effect = lower value 1.02 | locus YMR125W, strain sto1, stronger effect = lower value 0.979 | locus YMR129W, stronger effect = lower value 1 | locus YMR205C, strain PFK2, stronger effect = lower value 0.987 | locus YMR223W, strain ubp8, stronger effect = lower value 1.04 | locus YMR231W, strain pep5, stronger effect = lower value 0.988 | locus YMR263W, strain SAP30, stronger effect = lower value 1.01 | locus YMR307W, strain GAS1, stronger effect = lower value 1 | locus YNL067W, strain RPL9B, stronger effect = lower value 1.02 | locus YNL071W, strain lat1, stronger effect = lower value 0.996 | locus YNL153C, strain GIM3, stronger effect = lower value 1.01 | locus YNL183C, strain NPR1, stronger effect = lower value 0.97 | locus YNL209W, strain ssb2, stronger effect = lower value 1 | locus YNL233W, strain BNI4, stronger effect = lower value 1.01 | locus YNL248C, strain rpa49, stronger effect = lower value 1.02 | locus YNL250W, strain rad50, stronger effect = lower value 1.05 | locus YNL271C, strain bni1, stronger effect = lower value 1.03 | locus YNL298W, strain CLA4, stronger effect = lower value 1.02 | locus YNL307C, strain MCK1, stronger effect = lower value 1.03 | locus YNL322C, strain KRE1 (second series), stronger effect = lower value 0.988 | locus YNL322C, strain KRE1, stronger effect = lower value 1.02 | locus YNR049C, strain mso1, stronger effect = lower value 0.986 | locus YNR052C, strain pop2, stronger effect = lower value 1.02 | locus YOL006C, strain TOP1, stronger effect = lower value 1.06 | locus YOL012C, strain htz1 0.693 | locus YOL147C, strain pex11, stronger effect = lower value 1.02 | locus YOR001W, strain rrp6, stronger effect = lower value 0.985 | locus YOR061W, strain CKA2, stronger effect = lower value 1.01 | locus YOR069W, strain VPS5, stronger effect = lower value 1.01 | locus YOR070C, strain gyp1, stronger effect = lower value 0.987 | locus YOR080W, strain dia2, stronger effect = lower value 0.982 | locus YOR083W, strain WHI5, stronger effect = lower value 0.977 | locus YOR106W, strain vam3, stronger effect = lower value 0.983 | locus YOR136W, strain idh2, stronger effect = lower value 1.02 | locus YOR144C, strain elg1, stronger effect = lower value 1.01 | locus YOR184W, strain ser1, stronger effect = lower value 1.03 | locus YOR231W, strain MKK1, stronger effect = lower value 0.976 | locus YOR265W, strain rbl2, stronger effect = lower value 0.987 | locus YOR270C, strain vph1, stronger effect = lower value 0.996 | locus YOR290C, strain snf2, stronger effect = lower value 1.01 | locus YOR316C, strain cot1, stronger effect = lower value 1.02 | locus YPL051W, strain arl3, stronger effect = lower value 0.982 | locus YPL078C, strain atp4, stronger effect = lower value 0.973 | locus YPL106C, strain sse1, stronger effect = lower value 1 | locus YPL240C, strain hsp82, stronger effect = lower value 0.99 | locus YPL256C, strain CLN2, stronger effect = lower value 0.988 | locus YPR119W, strain clb2, stronger effect = lower value 1.03 | locus YPR141C, strain kar3, stronger effect = lower value 1.02 | locus YPR163C, strain tif3, stronger effect = lower value 1.02 | locus YPR167C, strain met16, stronger effect = lower value 1.02 | strain wtn01, stronger effect = lower value 1.01

— PubChem BioAssay AID1159580 (chemical genetic matrix, 2015)
